The values that follow come from PubChem BioAssay AID1259339 (Broad Institute, 2017).

The structures appear in SMILES notation. Values without a mark were called inactive. Active and inactive are the calls of the source.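 How the source made its calls: active means fitted AC50 no higher than ten times the top tested dose (cut at about 90 µM in these data); inconclusive means flat curve with 30 to 70% signal loss, or bad fit; inactive means AC50 beyond ten times the top dose.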 Bounds are passed on as bounds.

This test in a line: AlphaLISA signal interference compounds, dose response, artefact control, biochemical, TruHit kit (AID 1259339). Particulars: TruHit alphaLISA kit signal interference counterscreen; series mostly up to 80 µM.
As for `NC(=O)C1(N2CCCCC2)CCN(c2ccc(NC(=O)c3cccc(Cl)c3)cc2C(=O)O)CC1`, the AC50 entry was “inactive”.

Regarding `NC(=O)c1ccc(CN2C(=O)C3(CCNCC3)Nc3ccccc32)cc1`, the AC50 result is “inactive”.

Take `O=C(NCc1ccco1)c1c2c(nc3ccccc13)CCC2`: the AC50 is 82.4 µM (active).

On to `NC(=O)C1(N2CCCCC2)CCN(c2ncc(NC(=O)c3ccc(Cl)cc3)cc2C(=O)O)CC1`, for which the AC50 is 81.9 µM (active).

Consider `O=C(Nc1nc(-c2ccccn2)cs1)c1cccc(-n2cnnn2)c1`, for which the AC50 result is “inactive”.

Turning to `COc1ccc(-c2nnc(-c3nc(Nc4ccc(NC(C)=O)cc4)c4ccccc4n3)o2)cc1`, the AC50 is greater than 160 µM.

Take `O=C(O)C1Oc2cc3ccccc3cc2O1`: the AC50 was 30.2 µM (active).

`COC[C@]1(O)CCN(C(=O)CCN(C)S(C)(=O)=O)CC1(C)C`: the AC50 entry is “inactive”.

`Cc1cccc(Nc2nc(C(=O)Nc3cc(F)ccc3F)nc3ccccc23)c1`: the AC50 entry is “inactive”.

Consider `NC(=O)C1(N2CCCCC2)CCN(c2ncc(NC(=O)c3ccccc3)cc2C(=O)O)CC1`, for which the AC50 entry is “inactive”.

As for `O=C(Nc1nc(-c2ccco2)c(-c2ccco2)s1)c1ccco1`, the AC50 was 0.98 µM (active).

For `COCCC(=O)N1CCCC2(CCN(CCN3CCCC3)C2=O)C1` (stereo unspecified), the AC50 result was “inactive”.

Take `Cc1ccc2cc(CN(Cc3ccco3)S(C)(=O)=O)c(=O)[nH]c2c1`: the AC50 result was “inactive”.

With `NC(=O)C1(N2CCCCC2)CCN(c2ncc(NC(=O)c3ccc(F)cc3)cc2C(=O)O)CC1`, the AC50 entry is “inactive”.

For `Cc1ccc(N2C(=O)c3ccccc3C2C(=O)c2ccc(O)cc2O)cc1` (stereo unspecified), the AC50 result is “inactive”.

As for `CCN1CCN(C(=O)c2cc(-c3ccco3)nc3ccccc23)CC1`, the AC50 is greater than 160 µM.

With `Cc1ccccc1C(=O)Nc1cnc(N2CCC(C(N)=O)(N3CCCCC3)CC2)c(C(=O)O)c1`, the AC50 result was “inactive”.

As for `O=C(Nc1ccc2oc(-c3ccncc3)nc2c1)c1ccc2c(c1)OCCO2`, the AC50 entry was “inactive”.

With `CCCc1cc(C(=O)N2CC[C@H]3CNC[C@H]32)n(C)n1`, the AC50 result was “inactive”.

As to `O=C(Nc1nccs1)c1cc(-c2ccccn2)nc2c(Cl)cccc12`, the half-maximal activity concentration (AC50) is 2.07 µM (active).

For `O=C(Cc1ccc(S(=O)(=O)N2CCOCC2)s1)Nc1nc2c(s1)CCCC2`, the AC50 was 29.2 µM (active).

Take `N#CNc1nc(O)cc(=O)[nH]1`: the AC50 entry is “inactive”.

With `Cc1ccc(-c2cc(C(=O)NCc3ccco3)c3ccccc3n2)o1`, the AC50 is 64.5 µM (active).

On to `Cc1ccc(-c2nn(-c3ccccc3)cc2CN(Cc2ccccc2)C(=O)CCC(=O)O)o1`, for which the AC50 was 53.7 µM (active).

In the case of `COc1ccc(NC(=O)CN(C)C(=O)c2cc(-c3ccco3)nc3ccccc23)cc1`, the AC50 is 36.6 µM (active).

Take `c1coc(-c2cn3ccc4ccccc4c3n2)c1`: the AC50 is 81.7 µM (active).

For the molecule `O=C(O)Cc1c[nH]c2cccc(O)c12`, the AC50 is 11.3 µM (active).

Turning to `O=C(Nc1ccc2oc(-c3ccncc3)nc2c1)c1ccc2c(c1)OCO2`, the AC50 result was “inactive”.

As to `CCc1ccc(Nc2nc(C(=O)NCc3ccc(N(C)C)cc3)nc3ccccc23)cc1`, the AC50 entry was “inactive”.

For `Cc1ccc(N2NC(c3ccc(Br)cc3)=CCC2=O)cc1`, the AC50 was 66.7 µM (active).

With `O=S(=O)(Nc1nc2ccc(S(=O)(=O)N3CCCCC3)cc2s1)c1ccccc1`, the AC50 is 76.8 µM (active).

`O=C(Nc1nc(-c2ccco2)c(-c2ccco2)s1)c1ccc(F)cc1F`: the AC50 was 4.41 µM (active).

On to `O=S(=O)(c1ccc2nc(-c3ccco3)c(-c3ccco3)nc2c1)N1CCOCC1`, for which the AC50 was 26.8 µM (active).

Consider `CC(C)(C)c1ccc(-c2nc(C#N)c(NCc3ccncc3)o2)cc1`, for which the AC50 is 22.1 µM (active).

As to `CC(=O)c1sc2nc(-c3ccco3)ccc2c1N`, the AC50 was 43.6 µM (active).

With `O=C(COC(=O)c1ccc(F)cc1F)Nc1ncccn1`, the AC50 result was “inactive”.
